Experimental findings from PubChem BioAssay (NCATS) are described below.

Molecules are shown by their SMILES. “And” between values parts separate entries of the source, which are not always exact repeats. Identical values can stand only once. Results filed as inconclusive are left out. The source made the active and inactive calls. Unless noted, the call rests on the fitted dose curve.

Test [1] is described as follows: AP1 Signaling Pathway (AID 357; active means well fitted curve in either direction with a large enough effect, not every such curve was filed as active; further: on the % scale 0 is the no-effect control and ±100 the full control effect). The note with it: ME-180 AP-1-bla reporter, EGF-induced, beta-lactamase ratio, 5 h. The essentials: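 A ratiometric CCF4 readout (405 nm excitation; 460 and 530 nm emission) quantified AP-1-driven beta-lactamase in ME-180 cells after 5 h with compound and EC50 EGF; AC50 values were derived for activators and inhibitors.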
The nature of test [2]: NFAT Signaling Pathway (AID 444; active means well fitted curve in either direction with a large enough effect, not every such curve was filed as active;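 further: carbachol stimulus at about its EC50 of 1 µM final; on the % scale 0 is the no-effect control and ±100 the full control effect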). The settings on record: Jurkat NFAT-bla M1, carbachol, beta-lactamase ratio, 5 h. The essentials:
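Jurkat cells carrying an NFAT-driven β-lactamase reporter and co-transfected muscarinic M1 receptor were treated with compound plus carbachol (1 uM final, an EC50 level) for 5 h at 37 °C. CCF4 loading followed for 1 h at RT; 460/530 nm ratio gave %activity.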

Test [3] in a line: Stat Signaling Pathway (AID 446; active means well fitted curve in either direction with a large enough effect, not every such curve was filed as active;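 further: ME-180 cervical cancer cells given 40 pM IL-6 alongside compound; SIE-controlled beta-lactamase reporter measured as 460/530 nm FRET emission ratio; on the % scale 0 is the no-effect control and ±100 the full control effect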). The settings on record: ME-180 (cervical carcinoma) SIE beta-lactamase reporter, IL-6 stimulated, 5 h. An outline of the steps: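 Normalization used AC90 stimulation (300 pM IL-6) and AC90 inhibition (125 nM pan-JAK inhibitor at 40 pM IL-6). The underlying signal is SIE-driven beta-lactamase in ME-180 cells after 5 h IL-6 exposure with compound.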
In test [4] the target is Glucocorticoid receptor (Homo sapiens) (UniProt P04150). Briefly: GR-GFP Redistribution (AID 450;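 active means compounds whose dose series gives a full or clear partial fitted curve of increased nuclear translocation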; further: potency means the concentration at half of the fitted maximal effect). The settings on record: U2OS GR-GFP nuclear translocation, laser cytometry, 2 h.
Chain of Glucocorticoid receptor (Homo sapiens) (P04150 whole entry, looked up): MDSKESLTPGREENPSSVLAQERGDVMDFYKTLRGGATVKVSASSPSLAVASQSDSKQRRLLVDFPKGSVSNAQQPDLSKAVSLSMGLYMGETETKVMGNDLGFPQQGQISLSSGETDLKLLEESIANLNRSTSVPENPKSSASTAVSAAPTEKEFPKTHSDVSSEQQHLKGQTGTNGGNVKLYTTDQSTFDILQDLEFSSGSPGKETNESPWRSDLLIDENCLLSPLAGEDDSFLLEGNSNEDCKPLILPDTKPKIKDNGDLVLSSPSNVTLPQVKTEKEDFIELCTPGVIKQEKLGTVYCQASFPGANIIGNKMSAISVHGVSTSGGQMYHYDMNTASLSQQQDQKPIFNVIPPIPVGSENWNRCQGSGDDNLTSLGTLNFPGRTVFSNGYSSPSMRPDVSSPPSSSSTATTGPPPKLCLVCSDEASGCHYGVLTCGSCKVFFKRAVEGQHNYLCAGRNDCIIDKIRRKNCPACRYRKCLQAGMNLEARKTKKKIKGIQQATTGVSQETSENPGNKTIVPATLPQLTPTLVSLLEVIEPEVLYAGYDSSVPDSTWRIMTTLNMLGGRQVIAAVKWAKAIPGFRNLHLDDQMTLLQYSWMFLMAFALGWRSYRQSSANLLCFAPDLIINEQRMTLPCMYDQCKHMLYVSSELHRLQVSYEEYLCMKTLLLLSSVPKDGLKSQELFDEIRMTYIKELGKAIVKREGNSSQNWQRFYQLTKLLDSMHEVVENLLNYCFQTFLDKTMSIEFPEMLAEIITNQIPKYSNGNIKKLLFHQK
Test [5] shares this target. In words: GR-EFC Redistribution (AID 451). Further: potency means the concentration at half of the fitted maximal effect. The note with it: CHO-K1 GR-EFC translocation, beta-gal luminescence, 2 h. The essentials:
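CHO-K1 cells stably expressing nuclear-localized β-gal enzyme acceptor and GR fused C-terminally to the enzyme donor fragment; ligand-driven nuclear translocation restores β-gal by complementation. Compounds titrated up to 46 uM final, 2 h at 37 °C; luminescence read.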

The target in test [6] is 3',5'-cyclic-AMP phosphodiesterase 4B (Homo sapiens) (UniProt Q07343). In words: qHTS Assay for Inhibitors of PDE-IV (AID 607; active means well fitted activation curve with a large enough effect in the main read-out, with a control signal flat, not every such curve was filed as active; further: % of control where 0% means no effect). An outline of the steps: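 HEK293 ACTOne cells with CNG channel (1000/well), endogenous PDE4; membrane potential dye, compounds up to 22.9 uM final. Fluorescence Ex 535/Em 590; RO 20-1724 (100 uM final) as reference.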
Chain of 3',5'-cyclic-AMP phosphodiesterase 4B (Homo sapiens) (Q07343 whole entry, looked up): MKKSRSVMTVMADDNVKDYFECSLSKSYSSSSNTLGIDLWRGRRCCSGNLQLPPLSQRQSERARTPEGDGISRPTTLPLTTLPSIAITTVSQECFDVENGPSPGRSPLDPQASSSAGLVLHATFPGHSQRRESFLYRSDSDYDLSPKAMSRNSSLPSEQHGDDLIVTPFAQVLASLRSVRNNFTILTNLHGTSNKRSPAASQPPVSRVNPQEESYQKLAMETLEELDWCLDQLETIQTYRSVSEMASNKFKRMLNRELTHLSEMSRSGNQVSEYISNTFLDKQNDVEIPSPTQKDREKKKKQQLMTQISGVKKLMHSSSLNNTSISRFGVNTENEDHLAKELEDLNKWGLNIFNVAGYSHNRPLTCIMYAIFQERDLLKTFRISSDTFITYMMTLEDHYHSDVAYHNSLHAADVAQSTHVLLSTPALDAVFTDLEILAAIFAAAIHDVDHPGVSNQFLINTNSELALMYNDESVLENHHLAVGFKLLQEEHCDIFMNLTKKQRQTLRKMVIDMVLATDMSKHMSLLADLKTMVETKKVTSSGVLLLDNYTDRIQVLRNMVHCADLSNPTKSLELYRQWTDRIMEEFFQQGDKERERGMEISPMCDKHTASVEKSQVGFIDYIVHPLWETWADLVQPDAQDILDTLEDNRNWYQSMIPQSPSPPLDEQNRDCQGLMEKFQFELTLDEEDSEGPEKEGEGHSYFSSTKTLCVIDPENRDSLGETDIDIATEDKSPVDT
A short description of test [7]: qHTS Assay for Lipid Storage Modulators (AID 1519). The note with it: Drosophila S3 cells, BODIPY lipid droplet/cell ratio, laser cytometry, cells loaded with oleic acid. The essentials:
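Cells seeded at 5,000 per well were treated with compounds over a concentration series and loaded with oleic acid (400 uM, as added). Lipid droplet fluorescence (488 nm excitation, 500-530 nm channel) was read by laser-scanning cytometry and normalized to 20 uM Triacsin C.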

Test [8] concerns the target Ubiquitin carboxyl-terminal hydrolase 1 (Homo sapiens) (UniProt O94782). Briefly: Inhibitors of USP1/UAF1: Pilot qHTS (AID 504865; active means well fitted curve in the direction sought with a large enough effect; an effect the other way counts as inactive or inconclusive;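 further: rhodamine fluorescence freed from ubiquitin-rhodamine substrate followed over time; top concentration of the series differs between compounds; on the % scale 0 is the no-effect control and ±100 the full control effect; nearly all actives have a fitted effect of over 35% in size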). An outline of the steps:
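Enzyme-free wells gave the negative control, while test wells held 1nM USP1/UAF1 preincubated with compound for 15 min at room temperature. Ub-Rho at 150nM final started the reaction, and fluorescence at 480/540 nm was recorded kinetically.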
(In general: In qHTS, concentration-response curves come from the screen itself.)

The subject of test [9] is Zika virus NS2B-NS3 protease. Briefly: Primary screen GU AMC qHTS for Zika virus inhibitors (AID 1347154; active means well fitted curve in the direction sought with a large enough effect; an effect the other way counts as inactive or inconclusive;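 further: 0% = no-inhibitor control and -100% = no-enzyme control; nearly all actives have a fitted effect of over 70% in size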). An outline of the steps: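 Unlinked Zika NS2B hydrophilic domain/NS3 protease domain noncovalent complex (25 nM final) in 10 mM Tris-HCl pH 8.0, 0.01% Tween 20, with AMC peptide substrate. Fluorescence (ex 340, em 450 nm) change over 15 min, room temperature; percent inhibition fitted to 4-parameter Hill equation.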

The target of test [10] is Cytochrome P450 1A2 (Homo sapiens) (UniProt P05177). In words: p450-cyp1a2 (AID 410). Further: potency means the concentration at half of the fitted maximal effect. An outline of the steps: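 Luminescent demethylation readout: Luciferin-ME (100uM, equal to Km) turned over by 20nM CYP1A2 for 60 min at room temperature after NADPH regeneration addition, following 10 min compound preincubation. Normalization used 57 uM furafylline as full inhibition.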
Chain of Cytochrome P450 1A2 (Homo sapiens) (P05177 whole entry, looked up): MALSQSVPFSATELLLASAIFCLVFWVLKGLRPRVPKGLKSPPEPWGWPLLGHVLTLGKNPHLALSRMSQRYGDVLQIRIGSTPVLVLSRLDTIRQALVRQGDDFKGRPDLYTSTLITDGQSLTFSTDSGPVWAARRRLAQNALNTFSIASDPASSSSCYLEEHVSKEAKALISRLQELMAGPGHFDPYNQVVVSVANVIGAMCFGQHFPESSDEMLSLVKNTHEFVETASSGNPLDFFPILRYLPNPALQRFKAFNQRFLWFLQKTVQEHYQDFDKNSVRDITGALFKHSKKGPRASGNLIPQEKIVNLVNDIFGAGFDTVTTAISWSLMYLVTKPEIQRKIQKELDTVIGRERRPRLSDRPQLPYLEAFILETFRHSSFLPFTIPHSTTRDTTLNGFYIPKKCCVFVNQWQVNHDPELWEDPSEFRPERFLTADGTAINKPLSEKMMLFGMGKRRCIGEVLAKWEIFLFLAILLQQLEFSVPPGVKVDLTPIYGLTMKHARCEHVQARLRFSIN

For test [11], the target named is Mitogen-activated protein kinase 10 (Mus musculus) (UniProt Q61831). In words: JNK3 AlphaScreen Assay (AID 530; active means well fitted curve in either direction with a large enough effect, not every such curve was filed as active;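 further: kinase came from lysate of stimulated human HepG2 cells; signal reports phosphorylation of biotinylated GST-cJun 1-79 at Ser73 with 10 µM ATP; on the % scale 0 is the no-effect control and ±100 the full control effect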). The essentials: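 Phosphorylation of biotinylated GST-cJun(1-79) at Ser73 is measured by AlphaScreen proximity luminescence. Enzyme is JNK3 in HepG2 lysates activated with interleukin-1beta and tumor necrosis factor alpha; ATP is 10 uM final.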
For test [12], the target named is Cytochrome P450 2D6 (Homo sapiens) (UniProt P10635). Briefly: qHTS Assay for Inhibitors and Substrates of Cytochrome P450 2D6 (AID 891; active means well fitted curve in the direction sought with a large enough effect; an effect the other way counts as inactive or inconclusive; further: potency means the concentration at half of the fitted maximal effect; nearly all actives have a fitted effect of over 60% in size). The essentials:
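Luminescent read-out of luciferin formed by 5 nM human CYP2D6 demethylating 30 uM Luciferin-ME EGE (Km level) over 60 min at room temperature after NADPH regeneration addition. Data normalized to full inhibition by 1.43 uM quinidine.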

The target in test [13] is DNA dC->dU-editing enzyme APOBEC-3G (Homo sapiens) (UniProt Q9HC16). Briefly: qHTS for inhibitors of Vif-A3G interactions: Validation (AID 588379; active means well fitted curve in the direction sought with a large enough effect; an effect the other way counts as inactive or inconclusive; further: 0% is about no effect). An outline of the steps: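 Yellow fluorescence (Ex 488, Em 500-530) of Vif-coexpressing HeLa A3G-eYFP cells, scanned by Acumen cytometer, reports blocked A3G degradation. Cells plated at 700/well overnight at 37 deg C before compound addition, then a further overnight compound incubation at 37 deg C.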
Chain of DNA dC->dU-editing enzyme APOBEC-3G (Homo sapiens) (Q9HC16 whole entry, looked up): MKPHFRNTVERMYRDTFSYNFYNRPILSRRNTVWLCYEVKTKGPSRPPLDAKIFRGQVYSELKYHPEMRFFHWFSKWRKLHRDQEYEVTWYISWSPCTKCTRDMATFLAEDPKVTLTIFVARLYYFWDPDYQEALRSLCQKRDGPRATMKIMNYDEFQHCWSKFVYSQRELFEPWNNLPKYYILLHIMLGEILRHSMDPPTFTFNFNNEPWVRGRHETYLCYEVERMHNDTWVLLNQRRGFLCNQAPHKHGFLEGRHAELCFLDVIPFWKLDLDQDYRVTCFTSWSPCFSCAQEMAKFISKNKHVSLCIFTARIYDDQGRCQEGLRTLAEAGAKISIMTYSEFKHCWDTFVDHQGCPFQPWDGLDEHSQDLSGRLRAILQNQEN

The target in test [14] is Cytochrome P450 3A4 (Homo sapiens) (UniProt P08684). In words: qHTS Assay for Inhibitors and Substrates of Cytochrome P450 3A4 (AID 884; active means well fitted curve in the direction sought with a large enough effect; an effect the other way counts as inactive or inconclusive; further: on the % scale 0 is the no-effect control and ±100 the full control effect; nearly all actives have a fitted effect of over 50% in size). An outline of the steps:
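Luminescent readout of luciferin produced by CYP3A4 (20 nM) dealkylation of Luciferin-PPXE, 25 uM (its KM). NADPH-driven reaction ran 60 min at RT after 10 min compound preincubation; data scaled to 57 uM ketoconazole as 100% inhibition.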

Setting [15] is: measured here: cell count channel max response.
The mark [16] stands for this setting: measured here: lipid channel max response.

Chain of Ubiquitin carboxyl-terminal hydrolase 1 (Homo sapiens) (O94782 whole entry, looked up): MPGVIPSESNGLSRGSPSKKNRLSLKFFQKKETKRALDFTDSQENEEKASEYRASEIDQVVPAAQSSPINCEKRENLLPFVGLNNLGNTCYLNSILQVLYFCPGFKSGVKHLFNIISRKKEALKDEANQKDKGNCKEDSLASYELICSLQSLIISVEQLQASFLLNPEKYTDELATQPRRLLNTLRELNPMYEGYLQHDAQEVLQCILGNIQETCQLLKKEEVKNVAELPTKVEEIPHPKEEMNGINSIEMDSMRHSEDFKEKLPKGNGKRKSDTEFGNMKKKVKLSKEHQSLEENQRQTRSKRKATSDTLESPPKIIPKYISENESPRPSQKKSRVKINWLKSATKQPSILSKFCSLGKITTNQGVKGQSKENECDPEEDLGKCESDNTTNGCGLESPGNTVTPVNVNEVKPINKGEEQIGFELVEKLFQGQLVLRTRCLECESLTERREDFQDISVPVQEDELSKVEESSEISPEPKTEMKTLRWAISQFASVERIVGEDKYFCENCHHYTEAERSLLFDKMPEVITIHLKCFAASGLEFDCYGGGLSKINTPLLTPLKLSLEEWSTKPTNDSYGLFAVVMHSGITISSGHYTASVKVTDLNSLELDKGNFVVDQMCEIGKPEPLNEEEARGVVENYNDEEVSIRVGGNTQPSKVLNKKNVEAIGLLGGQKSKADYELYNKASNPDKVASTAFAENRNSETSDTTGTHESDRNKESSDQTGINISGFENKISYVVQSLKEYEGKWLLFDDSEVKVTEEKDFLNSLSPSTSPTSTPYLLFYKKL
Chain of Cytochrome P450 3A4 (Homo sapiens) (P08684 whole entry, looked up): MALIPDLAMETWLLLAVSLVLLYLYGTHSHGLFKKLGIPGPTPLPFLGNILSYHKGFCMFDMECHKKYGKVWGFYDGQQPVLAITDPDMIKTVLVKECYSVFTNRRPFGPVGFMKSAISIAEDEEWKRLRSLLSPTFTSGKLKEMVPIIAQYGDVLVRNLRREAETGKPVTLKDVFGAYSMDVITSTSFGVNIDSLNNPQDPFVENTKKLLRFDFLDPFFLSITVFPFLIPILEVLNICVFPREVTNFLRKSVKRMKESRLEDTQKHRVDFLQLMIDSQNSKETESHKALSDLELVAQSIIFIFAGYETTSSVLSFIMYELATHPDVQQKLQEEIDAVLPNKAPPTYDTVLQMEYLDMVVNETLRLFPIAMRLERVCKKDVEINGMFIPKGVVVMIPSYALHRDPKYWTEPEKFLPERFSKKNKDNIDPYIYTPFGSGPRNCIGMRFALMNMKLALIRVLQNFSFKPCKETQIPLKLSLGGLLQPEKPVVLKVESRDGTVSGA
Chain of Cytochrome P450 2D6 (Homo sapiens) (P10635 whole entry, looked up): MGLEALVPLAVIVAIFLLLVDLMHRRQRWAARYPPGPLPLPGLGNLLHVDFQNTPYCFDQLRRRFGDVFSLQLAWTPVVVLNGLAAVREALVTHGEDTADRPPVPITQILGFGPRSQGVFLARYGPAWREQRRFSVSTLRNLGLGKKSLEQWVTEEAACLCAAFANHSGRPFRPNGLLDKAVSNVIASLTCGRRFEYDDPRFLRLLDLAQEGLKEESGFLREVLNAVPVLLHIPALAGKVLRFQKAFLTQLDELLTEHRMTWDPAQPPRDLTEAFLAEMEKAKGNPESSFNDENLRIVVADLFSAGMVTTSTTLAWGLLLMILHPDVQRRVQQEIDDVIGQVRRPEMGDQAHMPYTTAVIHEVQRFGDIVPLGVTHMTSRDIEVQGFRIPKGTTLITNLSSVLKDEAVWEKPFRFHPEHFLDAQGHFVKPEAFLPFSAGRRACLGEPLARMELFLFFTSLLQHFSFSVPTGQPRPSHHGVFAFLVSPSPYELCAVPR

On to `CC(C)NC[C@@H](O)COc1cccc2[nH]ccc12`, for which the activity change, negative = inhibition was 5.19% (inactive) in [1] (at 17.2 µM (top of the series)); 17% (inactive) and 4.44% (inactive) in [1] (at 38 µM (top of the series)); 4% (inactive) in [2] (at 17.2 µM (top of the series)); 1.65% (inactive) and 1.97% (inactive) in [2] (at 38 µM (top of the series)); 0.0529% (inactive) in test [7] (at 25.7 µM (top of the series)); 6.23% (inactive) in test [7] (at 57.5 µM (top of the series)). Besides, the activity, negative = inhibition in test [3] (at 17.2 µM (top of the series)) is 19% (inactive); in test [3] (at 38 µM (top of the series)) it was 12.1% (inactive) and 12.9% (inactive). In addition, the Potency in test [4] was > 46 µM (inactive) and > 20.6 µM (inactive); in test [5], > 46 µM (inactive) and > 20.6 µM (inactive). The Potency entry in test [6], in [8] and in [9] was “inactive” throughout. Further, the max response in [7] (setting [15]) was -7.16% and 6.39%; in test [7] (setting [16]), -7.67% and 11.8%.

Turning to `N[C@@H](C(=O)O)[C@H](CC(=O)O)c1ccc(Cl)cc1`, the Potency result in test [10], in test [11], in test [6], in test [13] and in test [9] was “inactive” in each case. In addition, the Potency was > 46 µM (inactive) in test [5] and 2.51 µM (active) in [12]. In [7] (at 57.5 µM (top of the series)), the activity change, negative = inhibition was -4.76% (inactive). The max response was -14.9% in [7] (setting [15]) and -17.6% in test [7] (setting [16]).

As for `Nc1ncnc2c1ncn2[C@@H]1O[C@H](COP(=O)(O)OP(=O)(O)O)[C@@H](O)[C@H]1O`, the Potency result in [14], in [8], in test [13] and in test [9] was “inactive” each time. In addition, in [7] (at 57.5 µM (top of the series)), the activity change, negative = inhibition is 5.3% (inactive). Also, the max response in test [7] (setting [15]) was -2.57%; in [7] (setting [16]), 2.42%.

Turning to `CN1[C@H](CC(=O)c2ccccc2)CCC[C@H]1C[C@H](O)c1ccccc1`, the Potency in test [10] is 15.8 µM (active). In [7] (at 57.5 µM (top of the series)), the activity change, negative = inhibition is 4.17% (inactive). The results for the max response in test [7] (setting [15]) and in test [7] (setting [16]) were 24.7% and 29.8%, respectively. Also, the Potency result in test [8], in [13] and in test [9] was “inactive” in each case.
